Sfp PPTase inh = inhibitors of Bacillus subtilis Sfp phosphopantetheinyl transferase; Q9F4F7; Biochemical Sfp PPTase activity, qHTS; Potency, µM, usual class: inhibitors; 310,000 compounds, 3.5% hits;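 further: the enzyme is Sfp with the accession as filed and its product quenches rhodamine fluorescence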
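Buffer: 50 mM Hepes-Na pH 7.6, 10 mM MgCl2, 0.01% Nonidet P-40, 0.01% BSA. Enzyme 15 nM, pre-exposed to compound 15 min; substrates then added and fluorescence change tracked over 30 min.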
G9a inh = inhibitors of human histone lysine methyltransferase G9a; Q96KQ7; G9a H3K9 monomethylation, AlphaScreen, 2 h; Potency, µM (doses to about 102 µM), most hits filed as inhibitors; 350,000 compounds, 8.8% hits; further: nearly all actives have a fitted effect of over 75% in size
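Quantitative HTS format: methyltransferase activity on a biotin-tagged H3K9 peptide is measured by AlphaScreen, using a rabbit anti-monomethyl-H3K9 antibody with streptavidin donor and anti-IgG acceptor beads. Final levels are 20 nM enzyme, 500 nM peptide, 20 uM SAM; 2 h RT.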
BAZ2B block = blocks human BAZ2B | Potency, µM (titrated, usually from 114 µM), most hits filed as inhibitors | AlphaScreen BAZ2B-H3K14Ac peptide displacement | Q9UIF8 | 360,000 compounds, 4.4% hits; further: nearly all actives have a fitted effect of over 60% in size
Target sequence (Q9UIF8 whole entry, looked up): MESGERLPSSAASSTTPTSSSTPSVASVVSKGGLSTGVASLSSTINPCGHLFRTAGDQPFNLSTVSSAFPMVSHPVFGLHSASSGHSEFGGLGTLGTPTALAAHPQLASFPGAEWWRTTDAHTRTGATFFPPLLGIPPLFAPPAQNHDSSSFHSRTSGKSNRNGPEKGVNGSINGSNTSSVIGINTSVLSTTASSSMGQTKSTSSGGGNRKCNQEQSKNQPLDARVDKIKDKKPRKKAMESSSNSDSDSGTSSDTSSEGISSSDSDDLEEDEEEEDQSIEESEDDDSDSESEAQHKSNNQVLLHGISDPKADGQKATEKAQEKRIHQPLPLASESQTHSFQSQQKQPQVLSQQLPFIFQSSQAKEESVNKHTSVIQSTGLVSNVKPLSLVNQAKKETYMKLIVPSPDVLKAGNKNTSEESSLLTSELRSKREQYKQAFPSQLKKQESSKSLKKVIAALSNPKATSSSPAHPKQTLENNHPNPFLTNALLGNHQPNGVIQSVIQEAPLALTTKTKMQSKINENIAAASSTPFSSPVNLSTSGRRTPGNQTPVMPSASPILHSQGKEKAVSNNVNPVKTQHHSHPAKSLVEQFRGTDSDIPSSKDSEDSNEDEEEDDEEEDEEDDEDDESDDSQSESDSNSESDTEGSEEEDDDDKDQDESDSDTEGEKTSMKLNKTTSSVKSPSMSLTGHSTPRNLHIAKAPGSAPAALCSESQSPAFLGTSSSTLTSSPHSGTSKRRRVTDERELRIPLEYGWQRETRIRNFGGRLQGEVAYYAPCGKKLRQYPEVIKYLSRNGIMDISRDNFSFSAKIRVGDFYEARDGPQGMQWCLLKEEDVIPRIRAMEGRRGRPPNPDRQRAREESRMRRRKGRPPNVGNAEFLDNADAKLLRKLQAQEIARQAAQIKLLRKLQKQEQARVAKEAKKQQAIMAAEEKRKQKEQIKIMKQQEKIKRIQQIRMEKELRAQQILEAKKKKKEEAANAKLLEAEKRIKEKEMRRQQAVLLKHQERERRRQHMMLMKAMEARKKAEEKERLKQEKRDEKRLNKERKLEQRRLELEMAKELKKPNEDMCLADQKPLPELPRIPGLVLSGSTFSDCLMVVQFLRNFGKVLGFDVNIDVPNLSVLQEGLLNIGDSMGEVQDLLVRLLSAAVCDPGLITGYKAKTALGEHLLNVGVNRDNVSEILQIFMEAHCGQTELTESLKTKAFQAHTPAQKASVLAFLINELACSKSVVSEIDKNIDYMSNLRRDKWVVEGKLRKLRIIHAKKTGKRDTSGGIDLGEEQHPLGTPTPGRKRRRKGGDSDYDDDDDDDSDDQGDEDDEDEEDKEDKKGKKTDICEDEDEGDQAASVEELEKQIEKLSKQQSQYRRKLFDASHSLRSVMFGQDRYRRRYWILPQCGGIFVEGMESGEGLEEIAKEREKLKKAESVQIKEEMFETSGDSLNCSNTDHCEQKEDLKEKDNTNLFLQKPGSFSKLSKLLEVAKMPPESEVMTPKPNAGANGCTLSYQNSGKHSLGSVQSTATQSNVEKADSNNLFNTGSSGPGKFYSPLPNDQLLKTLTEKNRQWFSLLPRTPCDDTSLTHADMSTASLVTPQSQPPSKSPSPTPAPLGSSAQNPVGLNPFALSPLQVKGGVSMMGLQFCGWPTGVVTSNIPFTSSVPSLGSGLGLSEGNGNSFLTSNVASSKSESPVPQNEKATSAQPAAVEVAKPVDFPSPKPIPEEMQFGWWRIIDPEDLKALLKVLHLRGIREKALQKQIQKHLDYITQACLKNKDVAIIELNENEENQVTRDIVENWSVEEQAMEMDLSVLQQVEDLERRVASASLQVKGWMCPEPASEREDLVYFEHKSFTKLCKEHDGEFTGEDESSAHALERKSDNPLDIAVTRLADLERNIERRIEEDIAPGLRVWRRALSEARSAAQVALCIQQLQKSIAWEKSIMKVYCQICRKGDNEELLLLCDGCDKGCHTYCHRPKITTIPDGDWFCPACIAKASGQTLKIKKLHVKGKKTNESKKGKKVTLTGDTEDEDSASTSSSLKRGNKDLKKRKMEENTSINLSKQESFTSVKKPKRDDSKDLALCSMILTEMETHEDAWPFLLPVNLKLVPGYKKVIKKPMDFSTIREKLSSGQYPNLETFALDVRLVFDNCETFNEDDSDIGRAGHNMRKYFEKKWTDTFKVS
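AlphaScreen luminescence quantifies BAZ2B engagement of H3K14Ac peptide; the protein and biotinylated peptide are both at 50 nM final, buffer PBS pH 7.4 with 0.01% Tween-20, all steps at room temperature.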
PLK1 PBD inh = blocks phosphopeptide binding to human PLK1 polo-box domain; AID 720504; P53350; Potency, µM, most hits filed as inhibitors; 360,000 compounds, 2.8% hits; Plk1 PBD binding of FITC phosphopeptide, fluorescence polarization; further: series mostly up to about 57 µM; nearly all actives have a fitted effect of over 65% in size
JMJD2A Tudor = inhibitors of human JMJD2A Tudor domain; O75164; AlphaScreen JMJD2A-Tudor / H3K4me3 peptide binding; Potency, µM (series often up to 114 µM), hits mostly inhibitors; 390,000 compounds, 4.4% hits; further: nearly all actives have a fitted effect of over 50% in size
HP1b chromo inh = inhibitors of HP1-beta chromodomain binding to methylated histone tails | Potency, µM (titrated, usually from 114 µM), usual class: inhibitors | P83916 | AID 540317 | 390,000 compounds, 0.56% hits | AlphaScreen HP1-beta / biotin-H3K9me3 peptide binding; further: nearly all actives have a fitted effect of over 70% in size
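AlphaScreen: HP1-beta (50 nM) preformed 30 min with biotin-H3(1-18)K9me3 peptide (50 nM) in PBS pH 7.4, 0.01% Tween-20. Compound added for 30 min at RT, then streptavidin donor/nickel chelate acceptor beads (10 ug/mL) for 30 min.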
Large screens that a line does not name were inactive; ! = repeats disagree. A selection: hits, their analogues and other compounds. The true share with any hit is near 12%. The call rests on the fitted dose curve; in most records, active means well fitted curve in the direction sought with a large enough effect; inconclusive means small, poorly fitted or top-dose-only effect, or another doubt; inactive means no such curve, though single readings can be large; an effect the other way counts as inactive or inconclusive.

CCC1(CC)NC(=O)N(CC(=O)NC(=O)NCc2ccccc2)C1=O	G9a inh 31.6µM, HP1b chromo inh inconclusive
Cc1ccc(C)c(NC(=S)NNC(=O)c2cc3c(s2)CCC(C)C3)c1 (stereo not given)	G9a inh 35µM
NC(=O)[C@@H]1CCCCNc2c(I)cc([N+](=O)[O-])cc2C(=O)N[C@@H](CCC(=O)O)C(=O)N[C@@H](CO)C(=O)N1	G9a inh 40µM
COc1cccc(/C=N/Nc2ccc([N+](=O)[O-])cn2)c1O	BAZ2B block 40µM, JMJD2A Tudor inconclusive
COc1ccc(C2C(C(=O)c3sc(C)nc3C)=C(O)C(=O)N2CCN2CCOCC2)cc1 (stereo not given)	G9a inh inconclusive, JMJD2A Tudor 50µM
COc1ccc(C2(c3ccc(OC)cc3)NC(=O)NC2=O)cc1	G9a inh inconclusive
Cc1nnnn1/C(=C\c1ccccc1)C(=O)OCC(=O)NC(C)(C)C	none
CC(=O)N1CCc2c(sc(NC(=O)c3ccc([N+](=O)[O-])o3)c2C#N)C1	Sfp PPTase inh 10µM, G9a inh 2.82µM, BAZ2B block 56.2µM, PLK1 PBD inh 23.8µM, JMJD2A Tudor inconclusive, HP1b chromo inh inconclusive
COc1ccc([C@H]2CC(=O)C[C@@H](CCn3cc(-c4ccc(F)cc4)nn3)O2)cc1	none (no result: Sfp PPTase inh, G9a inh, BAZ2B block, JMJD2A Tudor, HP1b chromo inh)
CC(=O)Nc1cccc(NC(=O)CSc2nc(C)c(C)c(C)c2C#N)c1	Sfp PPTase inh inconclusive, G9a inh 10µM, PLK1 PBD inh inconclusive
CN(C)S(=O)(=O)c1ccc(/C(O)=C2/C(=O)C(=O)N(Cc3cccnc3)C2c2ccncc2)cc1 (stereo not given)	G9a inh 15.8µM
O=C(CSc1ncnc2sc3c(c12)CCC3)Nc1ccccc1C(=O)O	none
Cc1ccc(CNC(=O)CCn2cc(-c3ccc(C)cc3)nc2-c2ccncc2)cc1	G9a inh 45µM, BAZ2B block inconclusive
COc1ccc2c(c1)c1c(c(=O)n(-c3cccc(C)c3)c(=O)n1CC(=O)NCC1CCCO1)n2C (stereo not given)	none (no result: Sfp PPTase inh, PLK1 PBD inh)
Cc1cc(Br)ccc1OCCn1ccnc1	G9a inh 32µM, BAZ2B block 50µM, JMJD2A Tudor 4.5µM, HP1b chromo inh 22µM
NCCCN(Cc1ccc(Cl)c(Cl)c1)c1ccc(Br)cn1	none (no result: Sfp PPTase inh, G9a inh, BAZ2B block, PLK1 PBD inh)
CC1CCCCC1NC(=O)CSc1nncn1N (stereo not given)	PLK1 PBD inh 21µM, HP1b chromo inh inconclusive
CCOC(=O)N1CCC(N2C(=O)c3ccc(C(=O)Nc4ccc(OC)cc4)cc3C2=O)CC1	none
C[C@@H]1C[C@H](OC(=O)[C@@H](O)c2ccccc2)CC(C)(C)N1C	none (no result: BAZ2B block, PLK1 PBD inh, JMJD2A Tudor, HP1b chromo inh)
COc1cc2c3c(c1)-c1c(sn(-c4cc(OC)ccc4OC)c1=S)C(C)(C)N3C(=O)C2=O	G9a inh inconclusive, BAZ2B block 7.1µM
CN(CCOC(=O)c1ccccc1)Cc1ccccc1	none
COc1ccc(-c2nnc(SCC(=O)c3cccs3)n2-c2ccc(Cl)cc2)cc1	G9a inh inconclusive
COc1cc(OC)c(C2C(C(=O)O)c3ccccc3C(=O)N2C)cc1OC (stereo not given)	G9a inh inconclusive
O=C(Nc1ccc2c(c1)OCCO2)C1c2ccccc2OCC(=O)N1CC(F)(F)F (stereo not given)	none (no result: Sfp PPTase inh, G9a inh, BAZ2B block, JMJD2A Tudor, HP1b chromo inh)
COC(=O)c1ccc(C2NCCc3cc(OC)c(OC)cc32)cc1 (stereo not given)	none
CC(=O)N1CCN(C(=S)NC(=O)c2ccc(S(=O)(=O)N3CCOCC3)cc2)CC1	Sfp PPTase inh inconclusive, G9a inh inconclusive, BAZ2B block 50µM, JMJD2A Tudor 50µM
CCOc1ncccc1C(=O)Nc1c(C)n(C)n(-c2ccccc2)c1=O	none
CC(C)Cn1cc(Cl)c(=O)n(CC(C)C)c1=O	none
COc1ccc(C(=O)NNC(=S)NC(=O)c2ccc(OC)cc2)cc1	none (no result: G9a inh)
C=CCn1c(SCC(=O)c2ccc(Cl)cc2)nnc1-c1ccc2c(c1)OCO2	G9a inh inconclusive, BAZ2B block inconclusive
CNc1c2c(nn1C)CCCC2	G9a inh inconclusive, BAZ2B block inconclusive, JMJD2A Tudor 20µM!, HP1b chromo inh 40µM!
CCCCCn1c(SCC(=O)c2ccccc2)nc2cc(C(=O)NCC3CCCO3)ccc2c1=O (stereo not given)	PLK1 PBD inh inconclusive (no result: Sfp PPTase inh, G9a inh, BAZ2B block)
COc1cc(C2C(C#N)=C(N)Oc3c2oc(CO)cc3=O)ccc1OC(C)C (stereo not given)	G9a inh inconclusive, JMJD2A Tudor 16µM
COC(=O)C1=C(C)N(Cc2ccccc2)C(=O)N[C@H]1c1cccc(C(F)(F)F)c1	JMJD2A Tudor inconclusive
Cc1cc2c(s1)c1cnn(Cc3ccc(Cl)cc3)c(=O)c1n2C	JMJD2A Tudor 45µM (no result: Sfp PPTase inh, G9a inh, BAZ2B block, PLK1 PBD inh, HP1b chromo inh)
O=C(c1cc(C(F)(F)F)cc(C(F)(F)F)c1)N1CCC2(CCCN(c3ncccn3)C2)CC1	none (no result: BAZ2B block, PLK1 PBD inh, JMJD2A Tudor, HP1b chromo inh)
COc1ccccc1CN1CCC2(CC1)CCN(S(=O)(=O)c1ccccc1)CC2	none (no result: BAZ2B block, PLK1 PBD inh, JMJD2A Tudor, HP1b chromo inh)
CCOc1ccc(CC(=O)NNC(=O)/C=C/C(=O)O)cc1	Sfp PPTase inh inconclusive, G9a inh 32µM
N#Cc1ccc(CSc2nnc(Cc3cccs3)n2Cc2ccco2)cc1	Sfp PPTase inh 14µM, G9a inh inconclusive, BAZ2B block 50µM, JMJD2A Tudor inconclusive
C=C(C)C(=O)/C=C/CCC/C=C/C(=O)OCC	none (no result: G9a inh, BAZ2B block, PLK1 PBD inh, JMJD2A Tudor, HP1b chromo inh)
C(=C1/CCCC2=C1Nc1ncnn1C2c1ccccc1)/c1ccccc1 (stereo not given)	Sfp PPTase inh 50.1µM, G9a inh 44.7µM (no result: PLK1 PBD inh, JMJD2A Tudor, HP1b chromo inh)
NC(=O)[C@@H]1[C@@H]2C(=O)N(c3ccc(F)cc3)C(=O)[C@@H]2[C@H]2C=Cc3ccccc3N21	Sfp PPTase inh 56.2µM, G9a inh 8.91µM, PLK1 PBD inh inconclusive, HP1b chromo inh inconclusive
COC(=O)c1ccc(C2Nc3cccc4cccc(c34)N2)cc1	Sfp PPTase inh inconclusive, G9a inh 28.2µM, BAZ2B block 35.5µM, JMJD2A Tudor 20µM, HP1b chromo inh 44.7µM
COc1ccc(-n2ncc3c(NCc4cccs4)ncnc32)cc1	none
CC(C)NCCOc1cccc(Br)c1	G9a inh 50µM, BAZ2B block inconclusive
N=c1n(CC(=O)c2ccc(Br)s2)c2ccccc2n1Cc1ccccc1	Sfp PPTase inh 14µM, G9a inh inconclusive
CCC(C)(C)NC(=O)CN(Cc1ccc(OC)cc1)C(=O)CCC(=O)Nc1nccs1	HP1b chromo inh inconclusive
O=[N+]([O-])c1cccc(-c2cn(-c3ccccc3)c(=S)[nH]2)c1	G9a inh 1.6µM

Compound activity: PubChem, National Center for Advancing Translational Sciences (NCATS)
